# PINK1 expr mod – PINK1 expression modulation; PINK1 immunofluorescence, high-content cytometry, 24 h; Potency, µM (highest dose often 76.6 µM), without a hit: top-dose activation (PINK1 increase), hits mostly activators; 410,000 compounds, 0.2% hits; active means well fitted activation curve with a large enough effect; inconclusive means small, poorly fitted or top-dose-only effect; cell line not stated here; further: % of control where 0% means no effect; nearly all actives have a fitted effect of over 65% in size
#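 PINK1 protein, normally rapidly degraded, was detected by immunofluorescence after 24 hour compound treatment of a stable cell line. Titration data (5 concentrations) came from laser-scanning cytometry, with CCCP-treated wells as controls.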
# RORg inh – ROR gamma (mouse) transcription inhibition; Potency, µM (series often up to 53.6 µM), for inactives: top-dose activity change, negative = inhibition, hits mostly inhibitors; P51450; Drosophila S2 Gal4-RORgamma UAS-luciferase reporter, 20 h; 310,000 compounds, 5.4% hits; further: on the % scale 0 is the no-effect control and ±100 the full control effect; nearly all actives have a fitted effect of over 60% in size
# Target sequence (P51450 whole entry, looked up, the tested form may be a part): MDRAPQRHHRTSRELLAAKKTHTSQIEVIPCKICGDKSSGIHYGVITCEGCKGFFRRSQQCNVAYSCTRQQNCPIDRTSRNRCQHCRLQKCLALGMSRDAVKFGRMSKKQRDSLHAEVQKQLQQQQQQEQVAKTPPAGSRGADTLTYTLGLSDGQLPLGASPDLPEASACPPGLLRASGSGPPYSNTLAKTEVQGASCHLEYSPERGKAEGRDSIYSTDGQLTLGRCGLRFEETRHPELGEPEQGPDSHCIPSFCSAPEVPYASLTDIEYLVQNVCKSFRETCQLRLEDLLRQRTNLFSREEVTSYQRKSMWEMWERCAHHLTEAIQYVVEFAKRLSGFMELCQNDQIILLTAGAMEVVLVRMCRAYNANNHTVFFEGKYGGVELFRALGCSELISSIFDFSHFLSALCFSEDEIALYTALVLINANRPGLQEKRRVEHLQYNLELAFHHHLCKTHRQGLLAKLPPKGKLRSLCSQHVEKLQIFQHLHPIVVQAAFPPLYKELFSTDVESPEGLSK
#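 Drosophila S2 cells stably expressing Gal4-DBD/mouse RORγ fusion under metallothionein promoter plus UAS-luciferase; compound 1 h, then 700 uM CuSO4 induction for 20 h at ambient temperature; inhibition read as reduced luminescence.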
# ClpP mod – qHTS Assay for Activators of ClpP; ATP-dependent Clp protease proteolytic subunit (Bacillus subtilis (strain 168)), P80244; purified B. subtilis ClpP, FRET peptide cleavage, 20 min; Potency, µM (doses to about 57.5 µM), without a hit: at the highest dose activity change, negative = active; 340,000 compounds, 1.9% hits; AID 651965, 2013; active means well fitted falling curve with a large enough effect; inconclusive means small, poorly fitted or top-dose-only effect; inactive means no such curve, though single readings can be large or run the other way; further: the source files actives as falling curves though it sought activators and does not explain the sign; nearly all actives have a fitted effect of over 65% in size
#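 Buffer: 100 mM Tris/HCl pH8, 100 mM KCl, 0.05% low protease BSA, 2.5% glycerol, 0.01% Tween-20. ClpP 10 microg/mL final; 20 min RT; delta FRET normalized to ADEP and DMSO controls.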
# Gal4-VP16 FLuc – counter-screen for ROR gamma inhibitors: Gal4-VP16 reporter. Drosophila S2 Gal4-VP16 UAS-luciferase, luminescence, 20 h. Potency, µM (titrated, usually from 53.6 µM), for inactives: top-dose activity, negative = inhibition, usual class: inhibitors. 310,000 compounds, 3.5% hits. AID 2546;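 further: Gal4-VP16 expression switched on by copper sulfate through the metallothionein promoter; on the % scale 0 is the no-effect control and ±100 the full control effect; nearly all actives have a fitted effect of over 50% in size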
# Sfp PPTase inh – Sfp phosphopantetheinyl transferase inhibition; Q9F4F7; Biochemical Sfp PPTase activity, qHTS; Potency, µM, for inactives: largest response in the series, negative = inhibition, actives largely listed as inhibitors; 310,000 compounds, 3.5% hits; AID 1490;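 further: the enzyme is Sfp with the accession as filed and its product quenches rhodamine fluorescence; 0% = enzyme reaction without inhibitor and -100% = no enzyme wells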
#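 After 15 min at room temperature with compound, 15 nM Sfp received 5 uM rhodamine-CoA plus 12.5 uM BHQ-2-ybbR (50 mM Hepes pH 7.6, 10 mM MgCl2). Rate came from the fluorescence difference over 30 min, ex 525/em 598 nm.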
# Epigenetic derep – regulators of epigenetic silencing causing reporter derepression in mouse cells; murine LDR cells, GFP reporter derepression, 30 h; Potency, µM (doses to about 53.9 µM), for the others: at the top dose GFP activation, hits mostly activators; 280,000 compounds, 0.2% hits; further: % of control where 0% means no effect; nearly all actives have a fitted effect of over 60% in size
#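 Derepression of a silenced CMV-GFP reporter in murine LDR cells is scored by enumerating GFP-positive cells with a laser-scanning microplate cytometer after 30 hours of treatment at 37 C.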
# * = called active by the depositor; ? = inconclusive; . = no result shown; [ ] = remark or other dose. In the library only some 8.1% were active in any assay of this set; here they are far more common. Unless noted, the call rests on the fitted dose curve; in most records, active means well fitted curve in the direction sought with a large enough effect; inconclusive means small, poorly fitted or top-dose-only effect, or another doubt; inactive means no such curve, though single readings can be large; an effect the other way counts as inactive or inconclusive. Potency means the concentration at half of the fitted maximal effect.
SMILES,PINK1 expr mod,RORg inh,ClpP mod,Gal4-VP16 FLuc,Sfp PPTase inh,Epigenetic derep
CCOC(=O)C1=C(CSc2nc(-c3ccccc3)ccc2C#N)OC(N)=C(C#N)C1c1cccnc1 (stereo not drawn),1%,15%,27%,17%,56µM*,1%
O=C(Nc1ccc(Cl)cc1Cl)[C@@H]1CC=C[C@@H]2CCN(C3CC3)C(=O)[C@@H]21,.,.,2%,.,.,.
CCOc1ccc(CNC(=O)c2ccc3nc(CC)c(CC)nc3c2)cc1,0%,.,-14%,.,.,5%
CO[C@@H]1COC(=O)C/C=C\[C@@H](C)COC(=O)[C@H](COCc2ccccc2)NC(=O)C/C=C\[C@H]1C,.,-2%[10 µM],.,-5%[10 µM],21%,0%[10.1 µM]
COc1ccc(F)cc1CN1CCN(c2cc(C)nc3c4c(C)cc(C)nc4nn23)CC1,.,20µM*,.,?,-30%,-2%
CC(C)c1ccc(NC(=O)C2C3C=CC(CC3)C2C(=O)O)cc1 (stereo not drawn),0%,.,-1%,.,.,.
Cn1c(=O)c2c(-c3ccc(Br)cc3)n(Cc3ccc(F)cc3)cc2n(C)c1=O,-1%,.,4%,.,.,-3%
O=C(Oc1ccc(C(=S)N2CCCCC2)cc1)c1ccccc1,3%,36%,.,-13%,22µM*,0%
S=C1NC[C@H](CC2CCCCC2)N1CC1CCCCC1,1%,0.89µM*,-2%,5µM*,-6%,1%
CC(=O)Nc1ccc(C)cc1-c1nc2ccccc2n(CC(=O)Nc2cc(Cl)ccc2C)c1=O,-1%,.,-3%,.,.,-5%
CCOc1ccc(C(C)=O)cc1N1C(=O)C2C3C=CC(C3)C2C1=O (stereo not drawn),25%[38.3 µM],-1%,-3%,5%,20%,2%
CCC(Sc1nc(C)cc(C)n1)C(=O)NC1=NN=C(c2ccc(C)cc2)CS1 (stereo not drawn),14µM*,-24%,0%,-9%,?,3%
Cc1ccc(CSc2nc3ccncc3[nH]2)cc1,2%,7.9µM*,-2%,7.9µM*,0%,-5%
COc1ccc2[nH]cc(C(=O)CCl)c2c1,-1%,7.9µM*,1%,6.3µM*,8%,?
Cc1ccc(NC(=S)N2CCCC2)cc1Cl,-1%,16µM*,1%,?,11%,.
O=C1Nc2ccc(Br)cc2C1(O)c1ccccc1 (stereo not drawn),2%,8%,2%,4%,1%,.
O=C(N/N=C/c1ccccn1)c1[nH]c2ccc([N+](=O)[O-])cc2c1-c1ccccc1,0%,5µM*,3%,2%[10 µM],12%,25%
COc1ccc(Cl)cc1NC(=O)c1ccc2c(c1)CCN2S(C)(=O)=O,4%,.,48%,.,.,-5%
CCC(C)NC(=O)CSc1nc2n[nH]c(C)c2c(=N)n1-c1ccc(C)c(Cl)c1 (stereo not drawn),1%,.,9%,.,.,-1%
C[C@H]1CN([C@@H](C)CO)S(=O)(=O)c2ccc(/C=C/c3ccccc3)cc2O[C@H]1CN(C)C(=O)NC1CCCCC1,1%,.,35µM*,.,.,.
CCOC(=O)C1=C(C)NC(=O)NC1c1ccc(-c2ccc(Cl)cc2)o1 (stereo not drawn),10%,-21%,-4%,-7%,8%,-3%
O=C(NCc1ccc(Cl)cc1)c1ccc(Br)o1,4%,38%,0%,-13%,-6%,0%
S=c1nc(C2CCCCC2)n(-c2ccccc2)[nH]1,3%,2.8µM*,.,-4%,20%,-1%
Nc1nc2ccccc2n1C(=O)c1cccs1,3%,0.89µM*,1%,2.8µM*,6%,0%
COc1ccc(NC(=O)Cn2ccn(-c3ccc(C)c(C)c3)c(=O)c2=O)cc1Cl,0%,.,-16%,.,.,0%
Cc1cc2nc(CO)[nH]c2cc1C,1%,-17%,1%,19%,12%,-1%
CSCC[C@H](N)C(=O)N[C@@H](CCCN=C(N)N)C(=O)N[C@@H](CC(C)C)C(=O)N[C@@H](Cc1ccccc1)C(=O)N[C@H](C(=O)O)C(C)C,.,4%,.,-4%,-1%,.
COC(=O)Cc1ccc(NC(=S)NNC(=O)c2ccccc2Br)cc1,-1%,1.6µM*,-1%,18µM*,-10%,0%
COc1ccc(/C=N/NC(=O)c2ccc(NC(C)=O)cc2)cc1COc1ccc(F)cc1F,5%,11µM*,4%,10µM*,-22%,.
